Source: PubChem BioAssay (Tox21)
Records with an inconclusive call do not appear. Calls of active or inactive are those of the source. Unless noted, the call rests on the fitted dose curve.

Assays:
[1] = Nuclear factor erythroid 2-related factor 2/antioxidant responsive element (Nrf2/ARE) small molecule agonists: qHTS cell viability counter screen in human keratinocytes (AID 1919968; active means well fitted curve in the direction sought with a large enough effect in the repeat runs; an effect the other way counts as inactive or inconclusive; further: nearly all actives have a fitted effect of over 55% in size)
In short: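 In human HaCaT keratinocytes stably expressing an ARE-driven luciferase, compound exposure lasted 23 h at 37 C under 5% CO2. Viable cells are quantified with a protease-based fluorogenic reagent (CellTiter-Fluor) read 1 h after addition.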

[2] = Nuclear factor erythroid 2-related factor 2/antioxidant responsive element (Nrf2/ARE) small molecule agonists: luciferase reporter gene qHTS assay in human keratinocytes (AID 1919969); further: nearly all actives have a fitted effect of over 35% in size; further: potency means the concentration at half of the fitted maximal effect
[3] = target: Gonadotropin-releasing hormone receptor (Homo sapiens) (UniProt P30968); experiment: Human gonadotropin-releasing hormone receptor (GnRHR) small molecule agonists, calcium flux assay in GnRHR-HEK293 cells (AID 1920063); further: nearly all actives have a fitted effect of over 35% in size
In short: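 Intracellular calcium rise is the read-out: engineered human GnRHR HEK293 cells, dye-loaded, are exposed to DMSO-dissolved compounds and fluorescence at Ex/Em 480/540 is tracked for 3 min.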

[4] = target: KiSS-1 receptor (Homo sapiens) (UniProt Q969F8); experiment: Human kisspeptin (KISS1R) small molecule agonists, calcium flux assay in KISS1R-HEK293 cells (AID 1920064; active means well fitted curve in the direction sought with a large enough effect in the repeat runs; an effect the other way counts as inactive or inconclusive)
In short: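 Concentration-response testing used 15 concentrations in triplicate on human KISS1R-expressing HEK293 cells. Calcium-dependent fluorescence (Ex/Em 480/540) was followed kinetically for 3 min after compound transfer.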

[5] = G protein-coupled receptor (GPCR) small molecule agonists, calcium flux assay: HEK293 wild type cell line counter screen (AID 1920065)
In short: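 Fluorescence intensity signals activation. After overnight (18 h) culture and a 1 h calcium dye load at 37 C, compounds are added by pin tool and the plate read at 480/540 nm for 3 min in 1 s steps.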

[6] = p53 small molecule agonists, cell-based qHTS assay with human liver microsomes (AID 1963577);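 further: p53 response element beta-lactamase reporter cells with liver microsomes plus NADPH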
In short: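 HLM-supplemented p53RE-bla reporter assay: 16 h compound exposure at 37 C, microsomes and NADPH each 0.5 mg/mL final, read by fluorescence intensity.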

[7] = p53 small molecule agonists, cell-based qHTS assay with rat liver microsomes (AID 1963578)
In short: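 Quantitative HTS of the Tox21 10K library: p53RE-bla cells, rat liver microsomes plus NADPH at 0.5 mg/mL final each, 16 h at 37 C, beta-lactamase fluorescence detection.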

[8] = p53 small molecule agonists, cell-based qHTS assay with human liver microsomes: qHTS cell viability counter screen (AID 1963579); further: nearly all actives have a fitted effect of over 45% in size
In short: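 Viability of p53RE-bla cells is measured as CellTiter-Glo luminescence following a 16 h, 37 C incubation with compound, liver microsomes from human donors and NADPH.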

[9] = p53 small molecule agonists, cell-based qHTS assay: qHTS cell viability counter screen (AID 1963581); further: nearly all actives have a fitted effect of over 45% in size
In short: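 Luminescence from CellTiter-Glo, reflecting ATP content, serves as the cytotoxicity measure; it is taken after the 2 h reporter substrate step in HCT-116 p53RE-bla cells dosed for 16 h at 37 C.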

[10] = p53 small molecule agonists, cell-based qHTS assay (AID 1963582; active means well fitted activation curve with a large enough effect in the signal ratio in the repeat runs, not every such curve was filed as active; the % refers to the signal ratio)
In short: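 After plating, p53RE-bla cells sat 5 h in the incubator; compounds or DMSO vehicle were pinned in; a 16 h incubation at 37 C followed; FRET substrate was added and, 2 h later at RT, fluorescence was measured.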

[11] = target: 5-hydroxytryptamine receptor 2A (Homo sapiens) (UniProt P28223); experiment: 5-hydroxytryptamine receptor 2A (HTR2A) small molecule antagonists, cell-based qHTS assay (AID 1963586); further: nearly all actives have a fitted effect of over 45% in size
In short: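 CHO cells stably expressing human HTR2A were plated for 18 h at 37 C, then loaded with calcium dye for 1 h. Compounds were preincubated 5 min at room temperature before DOI (4 nM solution) was added. Kinetic fluorescence was read for 3 min.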

[12] = target: 5-hydroxytryptamine receptor 2A (Homo sapiens) (UniProt P28223); experiment: 5-hydroxytryptamine receptor 2A (HTR2A) small molecule agonists, cell-based qHTS assay (AID 1963587); further: nearly all actives have a fitted effect of over 30% in size
In short: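 HTR2A-CHO cells, plated 18 h at 37 C/5% CO2, dye-loaded 1 h at 37 C; compounds in DMSO added by pin tool (agonist mode). Intracellular calcium flux read as kinetic fluorescence on FDSS over 2 min at 1 s intervals.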

[13] = target: Muscarinic acetylcholine receptor M1 (Homo sapiens) (UniProt P11229); experiment: Cholinergic receptor muscarinic 1 (CHRM1) small molecule antagonists, cell-based qHTS assay (AID 1963588); further: nearly all actives have a fitted effect of over 40% in size
In short: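 Compounds were tested at 15 concentrations in three independent runs. Dye-loaded CHRM1-CHO cells were exposed 5 min at room temperature before stimulation by acetylcholine added at 50nM. Intracellular calcium was read kinetically on FDSS for 3 min.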

[14] = target: Muscarinic acetylcholine receptor M1 (Homo sapiens) (UniProt P11229); experiment: Cholinergic receptor muscarinic 1 (CHRM1) small molecule agonists, cell-based qHTS assay (AID 1963589); further: nearly all actives have a fitted effect of over 35% in size
In short: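 Fluorescent calcium dye reports M1 activation in stably transfected CHO cells. Compounds, 15 concentrations, added after 1 h dye loading at 37 C; kinetic reading at 1 sec intervals.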

[15] = cAMP Responsive Elements (CRE) small molecule agonists, cell-based qHTS assay (AID 1963590)
In short: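 Compound exposure lasted 3 h at 37 C/5% CO2 in CRE-bla HEK 293T cells grown in assay medium with 10% dialyzed FBS and 25 mM HEPES. Reporter signal came from LiveBLAzer B/G FRET substrate, 2 h, room temperature.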

[16] = cAMP Responsive Elements (CRE) small molecule antagonists, cell-based qHTS assay (AID 1963591; active means well fitted inhibition curve with a large enough effect in the signal ratio in the repeat runs, not every such curve was filed as active; the % refers to the signal ratio)
In short: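 Stimulation used NKH477 at a final 0.25 uM for 3 h in compound-treated CRE-bla HEK293T cells, seeded 18 h beforehand. Reporter activity was measured with LiveBLAzer B/G FRET substrate after 2 h at room temperature.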

[17] = target: Beta-2 adrenergic receptor (Homo sapiens) (UniProt P07550); experiment: Adrenergic beta2 receptor (ADRB2) small molecule antagonists, cell-based qHTS assay (AID 1963592); further: series mostly up to about 92 µM; nearly all actives have a fitted effect of over 50% in size
In short: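 Assay format: CHO-ADRB2 cells, 18-20hr seeding at 37C/5% CO2, then compound plus 1nM isoproterenol agonist mix for 0.5hr RT. Homogeneous time-resolved fluorescence cAMP detection after 1hr, expressed as 665/615 nm ratio.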

[18] = target: D(2) dopamine receptor (Homo sapiens) (UniProt P14416); experiment: Dopamine D2 receptor (DRD2) small molecule agonists, cell-based qHTS assay (AID 1963594); further: nearly all actives have a fitted effect of over 35% in size
In short: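 HEK293 cells stably expressing DRD2 were cultured 24 h at 37 C, then given Ro20-1724 (0.1 mM final) and compounds for 10 min at room temperature. NKH477 (200nM) was then added for 30 min. cAMP was read by HTRF.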

[19] = target: D(2) dopamine receptor (Homo sapiens) (UniProt P14416); experiment: Dopamine D2 receptor (DRD2) small molecule antagonists, cell-based qHTS assay (AID 1963595; active means well fitted inhibition curve with a large enough effect in the signal ratio in the repeat runs, with a control signal flat; the % refers to the signal ratio)
In short: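 Antagonism was scored as restored cAMP in HEK293-DRD2 cells. These cells were stimulated with 200 nM NKH477 and 12 nM quinpirole for 30 min at room temperature, in the presence of 0.1 mM Ro20-1724.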

[20] = target: Beta-2 adrenergic receptor (Homo sapiens) (UniProt P07550); experiment: Adrenergic beta2 receptor (ADRB2) small molecule agonists, cell-based qHTS assay (AID 1963593);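 further: CHO cells stably overexpressing human ADRB2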
In short: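 CHO cells stably over-expressing ADRB2 were plated overnight at 37C, then dosed with compounds plus a stimulation mix containing 100uM IBMX and 25uM Ro-20-1724 for 0.5hr at room temperature. cAMP was measured by HTRF competition, 1hr.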
On the % scale 0 is the no-effect control and ±100 the full control effect.

Chain of KiSS-1 receptor (Homo sapiens) (Q969F8 whole entry, looked up): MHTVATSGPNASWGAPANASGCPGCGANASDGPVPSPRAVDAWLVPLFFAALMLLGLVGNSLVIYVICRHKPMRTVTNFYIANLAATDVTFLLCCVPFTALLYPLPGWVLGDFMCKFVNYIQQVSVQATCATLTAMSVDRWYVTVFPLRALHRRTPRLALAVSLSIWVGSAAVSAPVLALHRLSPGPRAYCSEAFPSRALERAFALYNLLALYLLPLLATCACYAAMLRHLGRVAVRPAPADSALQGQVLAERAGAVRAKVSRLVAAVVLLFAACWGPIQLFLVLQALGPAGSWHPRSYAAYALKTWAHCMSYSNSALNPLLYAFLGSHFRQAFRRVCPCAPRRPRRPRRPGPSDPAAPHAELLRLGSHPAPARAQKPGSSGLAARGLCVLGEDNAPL
Chain of Beta-2 adrenergic receptor (Homo sapiens) (P07550 whole entry, looked up): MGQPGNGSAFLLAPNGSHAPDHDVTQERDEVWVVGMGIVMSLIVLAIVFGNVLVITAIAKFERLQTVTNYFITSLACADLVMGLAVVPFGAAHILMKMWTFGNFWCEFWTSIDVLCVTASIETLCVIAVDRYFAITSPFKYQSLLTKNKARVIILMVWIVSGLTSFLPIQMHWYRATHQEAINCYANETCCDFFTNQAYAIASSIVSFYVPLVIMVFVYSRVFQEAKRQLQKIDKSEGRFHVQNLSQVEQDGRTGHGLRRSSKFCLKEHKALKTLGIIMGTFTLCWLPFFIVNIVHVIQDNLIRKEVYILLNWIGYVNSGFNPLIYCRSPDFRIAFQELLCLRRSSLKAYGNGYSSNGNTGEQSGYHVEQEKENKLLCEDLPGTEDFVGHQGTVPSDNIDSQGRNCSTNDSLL
Chain of D(2) dopamine receptor (Homo sapiens) (P14416 whole entry, looked up): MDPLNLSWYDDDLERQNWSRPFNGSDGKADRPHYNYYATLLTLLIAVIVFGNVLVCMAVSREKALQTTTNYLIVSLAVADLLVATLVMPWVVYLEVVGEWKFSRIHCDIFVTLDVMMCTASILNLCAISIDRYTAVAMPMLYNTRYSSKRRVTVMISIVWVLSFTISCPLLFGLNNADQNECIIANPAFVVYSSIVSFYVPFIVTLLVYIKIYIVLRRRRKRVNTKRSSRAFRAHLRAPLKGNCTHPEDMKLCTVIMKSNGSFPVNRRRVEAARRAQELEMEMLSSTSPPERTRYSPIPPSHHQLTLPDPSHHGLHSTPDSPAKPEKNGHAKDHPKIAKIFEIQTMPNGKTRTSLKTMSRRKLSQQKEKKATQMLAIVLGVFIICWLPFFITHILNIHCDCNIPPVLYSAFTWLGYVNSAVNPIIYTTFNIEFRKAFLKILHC
Chain of Muscarinic acetylcholine receptor M1 (Homo sapiens) (P11229 whole entry, looked up): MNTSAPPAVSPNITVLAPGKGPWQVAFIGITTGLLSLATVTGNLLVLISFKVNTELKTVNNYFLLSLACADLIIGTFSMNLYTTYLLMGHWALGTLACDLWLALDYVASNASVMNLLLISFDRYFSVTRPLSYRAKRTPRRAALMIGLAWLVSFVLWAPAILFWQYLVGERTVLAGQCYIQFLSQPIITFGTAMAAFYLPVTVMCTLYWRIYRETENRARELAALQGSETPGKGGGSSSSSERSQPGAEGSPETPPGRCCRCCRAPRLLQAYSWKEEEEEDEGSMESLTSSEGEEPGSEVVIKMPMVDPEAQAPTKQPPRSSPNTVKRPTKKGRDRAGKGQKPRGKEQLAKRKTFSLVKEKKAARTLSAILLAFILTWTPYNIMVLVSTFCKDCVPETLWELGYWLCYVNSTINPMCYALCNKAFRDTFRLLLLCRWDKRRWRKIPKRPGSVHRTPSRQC
Chain of 5-hydroxytryptamine receptor 2A (Homo sapiens) (P28223 whole entry, looked up): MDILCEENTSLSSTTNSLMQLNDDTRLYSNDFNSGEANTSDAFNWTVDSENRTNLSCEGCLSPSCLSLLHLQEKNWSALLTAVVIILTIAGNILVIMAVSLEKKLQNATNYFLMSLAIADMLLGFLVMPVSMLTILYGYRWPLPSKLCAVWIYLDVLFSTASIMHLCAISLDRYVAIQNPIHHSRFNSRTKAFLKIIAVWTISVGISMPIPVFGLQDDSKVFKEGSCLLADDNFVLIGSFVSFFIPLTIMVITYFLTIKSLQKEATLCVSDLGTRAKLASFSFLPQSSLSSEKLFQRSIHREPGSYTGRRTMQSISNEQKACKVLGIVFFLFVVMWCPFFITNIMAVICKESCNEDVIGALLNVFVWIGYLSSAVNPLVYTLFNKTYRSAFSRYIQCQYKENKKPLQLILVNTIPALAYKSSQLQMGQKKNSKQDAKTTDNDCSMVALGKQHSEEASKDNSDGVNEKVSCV
Chain of Gonadotropin-releasing hormone receptor (Homo sapiens) (P30968 whole entry, looked up): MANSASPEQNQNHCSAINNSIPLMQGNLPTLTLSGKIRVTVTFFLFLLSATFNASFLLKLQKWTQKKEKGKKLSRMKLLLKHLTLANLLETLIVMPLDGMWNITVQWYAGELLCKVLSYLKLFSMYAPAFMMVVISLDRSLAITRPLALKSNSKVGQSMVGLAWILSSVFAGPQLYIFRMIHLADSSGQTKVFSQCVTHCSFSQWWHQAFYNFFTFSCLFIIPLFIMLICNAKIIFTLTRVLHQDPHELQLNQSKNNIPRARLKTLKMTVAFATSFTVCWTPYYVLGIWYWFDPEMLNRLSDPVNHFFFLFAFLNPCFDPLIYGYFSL

CCCCCCS
inactive: Potency [1] | Potency [2] | Potency [3] | Potency [4] | Potency [5] | Potency [6] | Potency [7] | Potency [8] | Potency [9] | Potency [10] | Potency [11] | Potency [12] | Potency [13] | Potency [14] | Potency [15] | Potency [16] | Potency [17] | Potency [18] | Potency [19]

CC(C)(C)CC(C)(C)c1ccc(Nc2ccc(C(C)(C)CC(C)(C)C)cc2)cc1
inactive: activity change, negative = cytotoxicity [1] 0.0348% [at 8.39 µM] | activity, positive = activation [2] -1.24% [at 8.39 µM] | activity change [3] 0.129% [at 5.22 µM, hits give high values] | activation [4] 0.255% [at 6.97 µM] | activation [5] -0.517% [at 5.23 µM] | activation [6] -1.73% [at 5.99 µM] | activation [7] -0.0551% [at 5.99 µM] | activity change, negative = cytotoxicity [8] -1.28% [at 5.99 µM] | activity change, negative = cytotoxicity [9] 0.663% [at 5.99 µM] | activation [10] 4.39% [at 5.99 µM] | activity, negative = inhibition [11] -0.349% [at 5.62 µM] | activation [12] 5.4% [at 7.02 µM] | activity, negative = inhibition [13] -10.6% [at 5.58 µM] | activation [14] 0.016% [at 6.97 µM] | activity change, negative = inhibition [16] -1.43% [at 8.39 µM] | activity change, negative = inhibition [17] -0.838% [at 8.39 µM] | activation [20] 6.6% [at 8.39 µM] | activation [18] 1.28% [at 8.39 µM] | activity change, negative = inhibition [19] -0.278% [at 8.38 µM]

CCCCC1CCC(=O)O1 (configuration not stated)
inactive: Potency [1] | Potency [2] | Potency [3] | Potency [4] | Potency [5] | Potency [6] | Potency [7] | Potency [8] | Potency [9] | Potency [10] | Potency [11] | Potency [12] | Potency [13] | Potency [14] | Potency [15] | Potency [16] | Potency [17] | Potency [18] | Potency [19]

C=CCOCC(CO)(COCC=C)COCC=C
inactive: Potency [1] | Potency [2] | Potency [3] | Potency [4] | Potency [5] | Potency [6] | Potency [7] | Potency [8] | Potency [9] | Potency [10] | Potency [11] | Potency [12] | Potency [13] | Potency [14] | Potency [15] | Potency [16] | Potency [17] | Potency [20]

[Cl][In]([Cl])[Cl]
active: Potency [2] 3.44 µM
inactive: Potency [1] | Potency [3] | Potency [4] | Potency [5] | Potency [6] | Potency [7] | Potency [8] | Potency [9] | Potency [10] | Potency [11] | Potency [12] | Potency [14] | Potency [15] | Potency [17] | Potency [18] | Potency [19]

CCC(C)(C)C1CCC(=O)CC1
inactive: Potency [1] | Potency [2] | Potency [3] | Potency [4] | Potency [5] | Potency [6] | Potency [7] | Potency [8] | Potency [9] | Potency [10] | Potency [11] | Potency [12] | Potency [13] | Potency [14] | Potency [15] | Potency [16] | Potency [17] | Potency [20] | Potency [18] | Potency [19]

C=C(C)C(=O)OCCC(C)OC(=O)C(=C)C (configuration not stated)
inactive: Potency [1] | Potency [2] | Potency [3] | Potency [4] | Potency [5] | Potency [6] | Potency [7] | Potency [8] | Potency [9] | Potency [10] | Potency [11] | Potency [12] | Potency [13] | Potency [14] | Potency [15] | Potency [16] | Potency [17] | Potency [20] | Potency [18] | Potency [19]
